Laboratory results: PubChem BioAssay AID504848 (National Center for Advancing Translational Sciences (NCATS), 2011)
In all, about 2,300 compounds went through this assay and about 1,400 (61%) were called active. Roughly 29% stayed inconclusive and do not appear here. Calls come from the whole dose curve; as a rule, active = well fitted inhibition curve with a large enough effect; inconclusive = small, poorly fitted or top-dose-only effect, or effect the other way; inactive = no such curve, though single readings can be large or run the other way. So high a share suggests a set chosen from earlier hits. The list shows a part of the results.

Assay: Confirmation screen for delayed death inhibitors of the malarial parasite plastid, 96 hour incubation; note: nearly all actives have a fitted effect of over 60% in size
Settings: P. falciparum luciferase growth in erythrocytes; series mostly up to 28.7 µM; activity change, negative = inhibition: at the top concentration
In short: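 Erythrocytes infected with luciferase-expressing P. falciparum (2% hematocrit, 0.1% parasitemia final) in RPMI 1640 with 0.5% Albumax, exposed to compounds 96 h at 37 C, 5% CO2. Growth inhibition read as decreased luciferase luminescence.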
% is set by controls: 0 for no effect and ±100 for the full control effect; potency is the fitted concentration of half-maximal effect.

SMILES	Potency	activity change, negative = inhibition
Clc1cccc(OCCCCCN2CCOCC2)c1		-30% (inactive)
Cc1cc(=O)n2nc(N3CCC(C(=O)NCCc4ccc(Cl)cc4)CC3)sc2n1	10 µM (active)	
CCCSc1nc2c(cnn2-c2ccccc2)c(=O)[nH]1		-11.6% (inactive)
O=C(CCl)Nc1ccc2c(c1)OCO2	2.51 µM (active)	
CCOC(=O)c1c(S(=O)(=O)NCC(=O)N2CCN(c3ccccc3OC)CC2)c(C)n(C)c1C	12.6 µM (active)	
O=C(C1=C[C@@H](c2csc3ccccc23)C[C@@H](OCCCCO)O1)N1CCN(Cc2ccc3c(c2)OCO3)CC1	3.98 µM (active)	
O=C1/C(=C/c2ccccc2F)SC(=S)N1CC(=O)N1CCCCC1c1cccnc1 (stereo unspecified)	10 µM (active)	
Cc1ccc(-c2nnc(SCC(=O)N/N=C/c3cccs3)n2-c2ccc(C)cc2)cc1	10 µM (active)	
CCOc1ccc(/C=C/[N+](=O)[O-])c2ccccc12	15.8 µM (active)	
O=C1/C(=C/c2ccc(Cl)cc2)SC(=S)N1CCC(=O)N1CCCCC1CCO (stereo unspecified)	12.6 µM (active)	
CN(C)c1ccc(S(=O)(=O)N2CCCCC2)cc1NC(=O)C1=NN(c2ccccc2)C(=O)CC1	3.55 µM (active)	
CCN(CC)C(=O)COc1coc(CN2CCN(c3cccc(Cl)c3)CC2)cc1=O	4.47 µM (active)	
CCOC(=O)C(Cc1ccccc1)C(=O)Nc1cccc2ccccc12 (stereo unspecified)	5.01 µM (active)	
CC(=O)/C=C1/C(=O)Nc2ccccc21	12.6 µM (active)	
Cc1cc(Sc2nnc(N)s2)c2ccccc2n1	5.62 µM (active)	
CC[C@@H](C)C(NC(=O)OC(C)(C)C)c1cn([C@@H](CCCCNC(=O)OC(C)(C)C)C(=O)N2CCN(C(=O)OC(C)(C)C)CC2)nn1 (stereo partly specified)	1.26 µM (active)	
Cc1ccccc1C(=O)Nc1ccc2c(c1)CCCN2C(=O)c1cccs1	12.6 µM (active)	
O=C(O)CCc1ccc(-c2ccccc2)n1-c1ccc(C(=O)O)cc1		0.286% (inactive)
COc1cc2c(cc1OC)-c1cc(N3CCc4ccccc43)nc(=O)n1CC2	5.01 µM (active)	
COc1cc(CN2CCN(Cc3c[nH]c4ccccc34)CC2CCO)cc(OC)c1 (stereo unspecified)	12.6 µM (active)	
O=C(CSc1nnc(-c2ccco2)o1)N1c2ccccc2CCc2ccccc21	7.94 µM (active)	
CC(=O)Nc1ccc(OCc2cccc3ccccc23)cc1	7.94 µM (active)	
CCN(CC)C1=N/C(=C\c2ccc(OC)cc2)C(=O)N1c1ccccc1	12.6 µM (active)	
N#Cc1cc(C(=O)c2cc(Cl)ccc2O)cn(-c2ccccc2)c1=O	12.6 µM (active)	
O=C(NNc1ccnc2cc(Cl)ccc12)C1CCCCC1	0.282 µM (active)	
COc1ccc(NC(=O)c2c(-c3c(Cl)cccc3Cl)noc2C)c(OC)c1	2.24 µM (active)	
